According to PubChem BioAssay:
Active and inactive are the calls of the source. Unless noted, how the calls were made is not given here.

Tests used:
[1] = system: Wnt5a (protein binding on small-molecule microarray); assay: Wnt5a binders on small-molecule microarray, primary screen, biophysical, 635/667 nm fluorescence (AID 1142); conditions: 635 nm fluorescence, higher = more signal;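 further: fluorescence read at 667 nm with signal to noise per printed feature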
[2] = cell viability in Huh7 cells, primary screen, cytotoxicity control for HCV replication inhibitor project, CellTiter-Glo luminescence, basal, 48 h (AID 1143); conditions: Huh7 HCV replicon, higher = more signal, called active from +8 up or from −8 down;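 further: Huh7 hepatoma cells carrying a hepatitis C replication reporter with no stimulus; test concentration not given here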
[3] = P. aeruginosa biofilm formation inhibitors, primary screen, PAO1 strain, BacTiter-Glo luminescence, LB-PBS (AID 1144); conditions: 12 h, higher = more signal
[4] = CREB reporter modulators without forskolin, primary screen, cell-based, PC12, CRE-LacZ reporter, unstimulated (AID 1145); conditions: no forskolin, luminescence, 4.5 h, higher = more signal, called active from +8 up or from −8 down
[5] = CREB reporter modulators under forskolin, primary screen, cell-based, PC12, CRE-LacZ reporter, forskolin-stimulated (AID 1146); conditions: luminescence, 4.5 h, higher = more signal, called active from +8 up or from −8 down;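 further: PC12 cells with 6xCRE LacZ reporter stimulated by forskolin 10 µM; beta-galactosidase reporter signal reflecting CREB driven transcription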
[6] = molecular target: Streptavidin (Streptomyces avidinii) (UniProt P22629); assay: streptavidin binders on small-molecule microarray, primary screen, artefact control for SMM compound annotation, biophysical, 635/667 nm fluorescence (AID 1147); conditions: streptavidin binding, higher = more signal;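 further: signal reflects streptavidin binding to arrayed compounds as a control protein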
[7] = small-molecule binders of probe aInhba, primary screen, biochemical, small-molecule microarray, 635/667 nm fluorescence (AID 1148); conditions: higher = more signal;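 further: score merges 667nm spot fluorescence with signal-to-noise for antibody binding to printed compounds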
[8] = molecular target: Torsin-1A (Homo sapiens) (UniProt O14656); assay: torsin A binders from cell lysate, primary screen, small-molecule microarray, wild-type, 635/667 nm (AID 1149); conditions: COS7 hTOR1A-WT lysate, 635 nm fluorescence, higher = more signal
[9] = molecular target: Torsin-1A (Homo sapiens) (UniProt O14656); assay: small-molecule binders of mutant TOR1A in lysate, primary screen, cell lysate, small-molecule microarray, COS7 lysate, 635/667 nm fluorescence (AID 1150); conditions: COS7 hTOR1A mutant lysate, 635 nm fluorescence, higher = more signal;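 further: score pools 667 nm emission and signal to noise measuring lysate protein binding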
[10] = system: Sonic hedgehog protein (Shh); assay: small-molecule binders of Shh protein, primary screen, biochemical, small-molecule microarray, 635/667 nm fluorescence (AID 1151); conditions: small-molecule microarray binding, 635 nm fluorescence; higher = more signal;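 further: Shh protein binding to compounds spotted on small-molecule microarray slides; score combines spot fluorescence intensity with signal-to-noise across triplicate slides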
[11] = E. coli DRC41 culture turbidity changes, primary screen, E. coli filamentation inducer project, strain DRC41, OD650, 48 h (AID 1152);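 further: E. coli MC1000 strain DRC41 lacking acrAB efflux pump and sulA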; conditions: E. coli DRC41 (acrAB sulA), higher = more signal, called active from +8 up or from −8 down
[12] = small-molecule binders of probe aLefty1, primary screen, biochemical, small-molecule microarray, 635/667 nm fluorescence (AID 1153); conditions: higher = more signal;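 further: score merges spot fluorescence with signal-to-noise ratio from the scanned slide images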
[13] = PSAC antagonists in infected red cells, primary screen, cell-based, P. falciparum Indochina, OD700, 1 h (AID 1154); conditions: P. falciparum Indochina infected RBC osmotic lysis, higher = more signal, called active from +8 up or from −8 down
[14] = PSAC antagonists in infected red cells, primary screen, cell-based, P. falciparum Indochina, OD700, 2 h (AID 1155);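 further: lysis reports solute entry through the parasite surface anion channel PSAC; channel blockers reduce lysis of infected cells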; conditions: P. falciparum Indochina infected erythrocytes, osmotic lysis OD700; higher = more signal, called active from +8 up or from −8 down
[15] = osmotic lysis modulators in infected erythrocytes, primary screen, PSAC antagonist project, cell-based, P. falciparum Indochina, OD700, 3 h (AID 1156); conditions: higher = more signal, called active from +8 up or from −8 down
[16] = PSAC antagonists in infected red cells, primary screen, cell-based, P. falciparum Indochina, OD700, 18 h (AID 1157); conditions: P. falciparum Indochina infected erythrocytes, osmotic lysis OD700, 18 h; higher = more signal, called active from +8 up or from −8 down
[17] = modulators of S6 phosphorylation in cells, primary screen, cell-based, A549, cytoblot, luminescence, serum-stimulated (AID 1158); conditions: A549 phospho-S6 cytoblot, 5 h, higher = more signal;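 further: serum-stimulated A549 lung adenocarcinoma cells; signal is phosphorylated S6 detected by cytoblot immunostaining with HRP secondary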
[18] = molecular target: NADPH oxidase 2 (Homo sapiens) (UniProt P04839); assay: NOX2-dependent H2O2 signal modulators, primary screen, NOX inhibitor project, cell-based, HEK293-NOX2, PMA-stimulated, Amplex Red fluorescence (AID 1159); conditions: 45 min, higher = more signal, called active from +8 up or from −8 down; further: test concentration not given here
[19] = molecular target: NADPH oxidase 4 (Homo sapiens) (UniProt Q9NPH5); assay: NOX4-dependent H2O2 signal modulators, primary screen, NOX inhibitor project, cell-based, HEK293-NOX4, tetracycline-induced, Amplex Red fluorescence (AID 1160); conditions: 45 min, higher = more signal, called active from +8 up or from −8 down
[20] = molecular target: NADPH oxidase 5 (Homo sapiens) (UniProt Q96PH1); assay: NOX5-dependent H2O2 signal modulators, primary screen, NOX inhibitor project, cell-based, HEK293-NOX5, Amplex Red fluorescence (AID 1161); conditions: HEK293-NOX5, ionomycin, 45 min, higher = more signal
NADPH oxidase 5 (Homo sapiens), sequence (Q96PH1 whole entry, looked up): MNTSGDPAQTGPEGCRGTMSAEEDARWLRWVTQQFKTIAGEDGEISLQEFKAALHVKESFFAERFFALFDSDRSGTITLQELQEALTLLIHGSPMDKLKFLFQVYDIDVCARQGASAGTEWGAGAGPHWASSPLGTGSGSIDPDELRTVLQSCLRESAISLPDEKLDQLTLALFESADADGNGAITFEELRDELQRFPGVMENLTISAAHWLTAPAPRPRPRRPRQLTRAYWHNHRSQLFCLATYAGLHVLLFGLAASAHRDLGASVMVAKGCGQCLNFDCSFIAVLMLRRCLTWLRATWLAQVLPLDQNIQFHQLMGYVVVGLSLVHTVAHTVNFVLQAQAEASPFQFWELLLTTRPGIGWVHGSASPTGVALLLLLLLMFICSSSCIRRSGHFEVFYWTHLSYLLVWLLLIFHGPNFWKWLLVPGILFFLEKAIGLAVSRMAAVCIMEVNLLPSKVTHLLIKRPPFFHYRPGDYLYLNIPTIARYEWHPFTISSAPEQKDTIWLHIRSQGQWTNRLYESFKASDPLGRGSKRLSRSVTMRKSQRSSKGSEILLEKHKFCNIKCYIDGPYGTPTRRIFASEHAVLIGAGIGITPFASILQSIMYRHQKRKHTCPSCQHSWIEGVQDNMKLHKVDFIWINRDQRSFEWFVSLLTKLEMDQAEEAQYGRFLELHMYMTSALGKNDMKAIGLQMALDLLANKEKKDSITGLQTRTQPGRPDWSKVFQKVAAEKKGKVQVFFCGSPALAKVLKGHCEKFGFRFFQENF

Torsin-1A (Homo sapiens), sequence (O14656 whole entry, looked up): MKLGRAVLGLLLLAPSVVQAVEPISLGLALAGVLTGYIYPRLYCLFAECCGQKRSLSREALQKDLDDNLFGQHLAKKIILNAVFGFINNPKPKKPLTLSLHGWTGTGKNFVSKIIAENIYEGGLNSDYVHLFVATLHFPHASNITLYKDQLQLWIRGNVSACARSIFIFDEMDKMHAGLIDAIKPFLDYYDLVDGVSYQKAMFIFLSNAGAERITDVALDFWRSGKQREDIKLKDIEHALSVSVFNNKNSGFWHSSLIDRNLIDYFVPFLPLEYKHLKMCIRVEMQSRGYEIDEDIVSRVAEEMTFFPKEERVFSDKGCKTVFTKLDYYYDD
NADPH oxidase 2 (Homo sapiens), sequence (P04839 whole entry, looked up): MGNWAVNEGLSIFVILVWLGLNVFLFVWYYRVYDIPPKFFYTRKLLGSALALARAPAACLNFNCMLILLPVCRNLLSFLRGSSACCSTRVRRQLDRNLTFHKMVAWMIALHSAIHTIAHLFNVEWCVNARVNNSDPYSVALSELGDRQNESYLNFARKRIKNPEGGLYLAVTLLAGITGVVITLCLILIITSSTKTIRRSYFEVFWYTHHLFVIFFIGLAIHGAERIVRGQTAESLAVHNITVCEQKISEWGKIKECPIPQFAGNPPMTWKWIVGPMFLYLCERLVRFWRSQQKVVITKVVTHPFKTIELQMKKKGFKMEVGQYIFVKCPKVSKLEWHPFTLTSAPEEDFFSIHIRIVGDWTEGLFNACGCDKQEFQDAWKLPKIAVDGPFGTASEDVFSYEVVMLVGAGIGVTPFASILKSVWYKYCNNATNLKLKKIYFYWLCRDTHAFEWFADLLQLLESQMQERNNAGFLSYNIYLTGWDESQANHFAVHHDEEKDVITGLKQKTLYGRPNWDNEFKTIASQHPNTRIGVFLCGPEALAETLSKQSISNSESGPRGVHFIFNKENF
Streptavidin (Streptomyces avidinii), sequence (P22629 whole entry, looked up): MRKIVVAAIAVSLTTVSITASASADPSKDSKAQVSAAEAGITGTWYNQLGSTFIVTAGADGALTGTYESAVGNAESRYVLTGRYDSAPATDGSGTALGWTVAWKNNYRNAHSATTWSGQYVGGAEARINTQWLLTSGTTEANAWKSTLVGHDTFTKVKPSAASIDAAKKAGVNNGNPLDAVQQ
NADPH oxidase 4 (Homo sapiens), sequence (Q9NPH5 whole entry, looked up): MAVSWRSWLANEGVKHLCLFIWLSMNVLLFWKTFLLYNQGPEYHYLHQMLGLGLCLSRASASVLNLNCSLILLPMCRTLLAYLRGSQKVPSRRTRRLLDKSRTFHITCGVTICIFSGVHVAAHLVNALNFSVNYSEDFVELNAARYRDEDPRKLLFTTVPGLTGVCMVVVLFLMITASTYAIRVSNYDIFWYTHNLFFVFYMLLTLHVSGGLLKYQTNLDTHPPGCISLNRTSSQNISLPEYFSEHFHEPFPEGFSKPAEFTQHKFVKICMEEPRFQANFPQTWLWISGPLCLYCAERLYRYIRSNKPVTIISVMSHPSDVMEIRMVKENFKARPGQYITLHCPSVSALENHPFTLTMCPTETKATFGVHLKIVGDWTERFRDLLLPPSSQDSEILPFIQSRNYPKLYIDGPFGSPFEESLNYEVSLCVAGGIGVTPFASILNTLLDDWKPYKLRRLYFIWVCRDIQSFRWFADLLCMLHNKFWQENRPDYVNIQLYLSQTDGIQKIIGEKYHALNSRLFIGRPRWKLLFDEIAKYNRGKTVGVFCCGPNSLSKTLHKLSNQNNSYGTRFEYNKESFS

SMILES	composite z-score [1]	z-score [2]	z-score [3]	z-score [4]	z-score [5]	composite z-score [6]	composite z-score [7]	composite z-score [8]	composite z-score [9]	composite z-score [10]	z-score [11]	composite z-score [12]	z-score [13]	z-score [14]	z-score [15]	z-score [16]	z-score [17]	z-score [18]	z-score [19]	z-score [20]
COC(=O)[C@@]1(Cc2ccc(OC)cc2)[C@H]2c3cc(C(=O)N4CCCC4)n(CCc4ccc(O)c(OC)c4)c3C[C@H]2CN1C(=O)c1ccccc1	0.0928	-0.666 (inactive)	-0.414 (inactive)	2.5 (inactive)	1.04 (inactive)	0.199	0.12	0.168	0.774	-0.909	-1.82 (inactive)	0.128	2.81 (inactive)	0.626 (inactive)	0.394 (inactive)	0.594 (inactive)	0.389	-0.124 (inactive)	-1.39 (inactive)	-2.06
COc1ccc([Si](C)(C)[C@@H]2[C@@H](CCO)O[C@]3(C(=O)N(Cc4cccc(N5C(=O)COc6ccccc65)c4)c4ccccc43)[C@H]2C)cc1	-0.0772	-7.12 (inactive)	-0.17 (inactive)	6.98 (inactive)	0.586 (inactive)	0.428	0.0633	-0.277	-0.491	0.45	0.111 (inactive)	0.139	3.9 (inactive)	3.53 (inactive)	0.797 (inactive)	2.26 (inactive)	0.373	0.416 (inactive)	1.36 (inactive)	1.49
COc1ccc(CCNC(=O)[C@@H]2c3ccccc3C(=O)N(Cc3ccccc3)[C@H]2c2ccc(CO)cc2)cc1	-0.039	-2.05 (inactive)	-1.57 (inactive)	0.971 (inactive)	-1.15 (inactive)	0.0585	-0.0195	-0.447	0.954	0.832	1.81 (inactive)	0.436	3.59 (inactive)	-0.275 (inactive)	0.504 (inactive)	-0.508 (inactive)	1.89	-6.18 (inactive)	-0.909 (inactive)	-4.52
N#Cc1ccc(NN2C(C(O)c3ccco3)C=CC3C(=O)N(c4ccccc4)C(=O)C32)cc1 (stereo not given)	0.0896	1.34 (inactive)	-0.768 (inactive)	-0.136 (inactive)	0.2 (inactive)	0.252	0.0183	0.135	-0.236	-0.0404	-4.51 (inactive)	0.135	7.71 (inactive)	1.67 (inactive)	1.12 (inactive)	0.826 (inactive)	-0.555	-0.911 (inactive)	-4.51 (inactive)	-2.69
O=C1NC(=O)C2C1C=CC(C(O)CCc1ccccc1)N2Nc1ccccn1 (stereo not given)	0.149	-0.466 (inactive)	-0.922 (inactive)	0.433 (inactive)	-0.382 (inactive)	0.179	-0.0849	0.0825	0.486	0.0046	0.0468 (inactive)	0.0844	-0.247 (inactive)	-0.752 (inactive)	-0.548 (inactive)	-1.97 (inactive)	1	-1.43 (inactive)	-3.34 (inactive)	-1.52
